The source made the active and inactive calls.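 The calls were made as follows, unless noted: active = inhibition at or above 50% at 10 µM; inactive = inhibition below 50%.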
Key:
[1] = inhibitors of TNFa-induced NFkB p65 translocation, primary screen, imaging, HUVEC, MLSMR starter and 10KST1 sets (AID 438;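 active = inhibition above 20% together with a positive visual image hit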;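 also: compound added about 3h40 before a 20 min TNFalpha stimulation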;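 as to inhibition: signal is the nuclear over cytoplasmic p65 intensity ratio per well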); settings: HUVEC TNFa-induced p65 nuclear translocation; cell count: measured here: nuclei count (cytotoxicity indicator), at 2.08 µM; inhibition: at 2 µM, stronger effect = higher value, 0% TNFa-plus-vehicle, 100% no-TNFa wells
[2] = reduction of polyQ htt aggregates in cells – imaging, exon1htt(103Q)mCFP cells, high-content imaging, primary screen (AID 483;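 active = visual image review flags a hit and inhibition of aggregation exceeds 20%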;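 also: compound exposure lasted 3 days before fixation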;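 as to nuclei count: percent of the per-plate median nuclei count of sample wells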); settings: exon1htt(103Q)mCFP cell line, aggregate imaging, at 2 µM; inhibition of aggregation: stronger effect = higher value; nuclei count: measured here: cell count, toxicity
[3] = endothelial E-selectin expression blockers – imaging, HUVEC, immunofluorescence, MLSMR starter and 10KST1 sets, primary screen (AID 487;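 active = visually confirmed hit in the image check and inhibition above 20%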;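 as to inhibition: signal is fraction of cell area covered by stained E-selectin grains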;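 as to nuclei count: 100% = median nuclei count of all wells on the same plate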); settings: HUVEC TNFalpha-induced E-selectin immunofluorescence imaging, at 2 µM; inhibition: stronger effect = higher value; nuclei count: measured here: cell number, toxicity
[4] = target: Voltage-gated potassium channel subunit beta-2 (Rattus norvegicus) (UniProt P62483); test: inhibitors of rat Kvbeta2 reductase activity – biochemical, NADPH fluorescence, primary screen (AID 622;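 active = fluorescence slope higher than the sample average by over 3 SD, cut at about -0.22 in these data, passing the limit was not always enough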;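 also: slope of raw intensity against log time taken from 70 to 1610 s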); settings: recombinant KvBeta, 4-cyanobenzaldehyde reduction, at 10 µM, stronger effect = higher value
[5] = target: Voltage-gated potassium channel subunit beta-2 (Rattus norvegicus) (UniProt P62483); test: enhancers of rat Kvbeta2 NADPH turnover – biochemical, NADPH fluorescence, primary screen (AID 623;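 active = NADPH fluorescence slope more negative than the mean of all samples by about 3 SD, 99.7% confidence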;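 also: fluorescence intensity change per second fitted from 20 to 320 s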); settings: Recombinant KvBeta, NADPH fluorescence decrease slope, 10 min; at 10 µM; stronger effect = lower value
[6] = target: Alpha-2C adrenergic receptor (Homo sapiens) (UniProt P18825); test: compounds altering alpha2C-coupled GIRK flux – cell-based, HEK293 alpha2C/GIRK1/2, thallium flux, primary screen (AID 624;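 active = fluorescence slope after compound addition differing from the mean of all screened samples at 99.7% confidence, in either direction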;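 also: slope of fluorescence ratio to pre-addition baseline per second over 15 to 24 s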); settings: thallium flux BTC fluorescence, at 10 µM, actives lie on both sides
[7] = blockers of RIG-like receptor reporter activation – cell-based, Sendai virus stimulus, luciferase, 10K MLSCN set, TLR/RLR signaling modifier project, primary screen (AID 602276); settings: HEK293 RL24 IRF3 luciferase reporter, at 10 µM, stronger effect = higher value;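 also: firefly luciferase from ISG56 promoter only with Renilla not read in this screen; 0% = Sendai virus plus DMSO and 100% = medium plus DMSO without virus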
[8] = TLR3 IRF3 reporter activation blockers – cell-based, poly I:C stimulus, luciferase, 10K MLSCN set, primary screen (AID 602277;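 active = inhibition of the reporter signal at or above 50%; inactive = inhibition below 50%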); settings: HEK293-TLR3 RL24 IRF3 luciferase reporter, at 10 µM, stronger effect = higher value

Sequence of Voltage-gated potassium channel subunit beta-2 (Rattus norvegicus) (P62483 whole entry, looked up): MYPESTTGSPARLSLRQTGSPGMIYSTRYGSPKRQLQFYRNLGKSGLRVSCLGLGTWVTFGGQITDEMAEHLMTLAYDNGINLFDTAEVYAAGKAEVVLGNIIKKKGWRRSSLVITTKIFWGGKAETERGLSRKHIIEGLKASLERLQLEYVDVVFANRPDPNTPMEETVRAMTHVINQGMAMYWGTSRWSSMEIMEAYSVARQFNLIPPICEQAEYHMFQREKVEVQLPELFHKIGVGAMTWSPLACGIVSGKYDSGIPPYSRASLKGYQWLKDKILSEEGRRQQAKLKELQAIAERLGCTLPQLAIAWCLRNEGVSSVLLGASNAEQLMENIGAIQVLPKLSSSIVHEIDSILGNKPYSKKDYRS
Sequence of Alpha-2C adrenergic receptor (Homo sapiens) (P18825 whole entry, looked up): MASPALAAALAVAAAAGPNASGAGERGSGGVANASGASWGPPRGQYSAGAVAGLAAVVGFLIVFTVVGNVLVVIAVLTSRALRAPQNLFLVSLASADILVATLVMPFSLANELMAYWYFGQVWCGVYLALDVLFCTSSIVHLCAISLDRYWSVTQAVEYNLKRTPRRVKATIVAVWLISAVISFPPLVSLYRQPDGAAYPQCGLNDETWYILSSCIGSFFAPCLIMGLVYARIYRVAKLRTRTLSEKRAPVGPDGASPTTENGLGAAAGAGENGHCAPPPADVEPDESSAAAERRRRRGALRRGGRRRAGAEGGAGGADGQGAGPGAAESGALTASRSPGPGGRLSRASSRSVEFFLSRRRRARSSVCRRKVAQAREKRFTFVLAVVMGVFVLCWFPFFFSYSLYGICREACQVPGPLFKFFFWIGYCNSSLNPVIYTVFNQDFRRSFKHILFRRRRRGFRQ

Structure (SMILES)	cell count [1]	inhibition [1]	inhibition of aggregation [2]	nuclei count [2] [%]	inhibition [3]	nuclei count [3] [%]	fluorescence slope [4]	NADPH fluorescence slope [5]	slope [6]	inhibition [7]	inhibition [8]
CO/C([O-])=N/c1c[n+](-c2ccc(C)cc2)no1	711	-18.1% (inactive)	-9.2% (inactive)	104	-3.6% (inactive)	113	-0.471 (inactive)	-4.7e-05 (inactive)	0.00685 (inactive)	-8.44% (inactive)	-40% (inactive)
O=C(CNS(=O)(=O)c1ccccc1)NCc1ccccn1	707	-2.1% (inactive)	-10.6% (inactive)	106	-25.5% (inactive)	113	-0.517 (inactive)	-1.9e-05 (inactive)	0.00515 (inactive)	20.5% (inactive)	16.3% (inactive)
CC(C)NC(=O)Nc1cccs1	708	3% (inactive)	21.6% (inactive)	104	-84.5% (inactive)	105	-0.507 (inactive)	-5.6e-05 (inactive)	0.00565 (inactive)	11.4% (inactive)	4.68% (inactive)
COc1ccc(C)cc1NC(=O)CCN1CCCC1	257	-1.2% (inactive)	7.8% (inactive)	87.6	6.5% (inactive)	109	-0.442 (inactive)	-3.8e-06 (inactive)	0.00559 (inactive)	15.3% (inactive)	16.2% (inactive)
O=S1(=O)CCC(N=Cc2cc(Br)ccc2O)C1 (stereo not drawn)	500	-13.1% (inactive)	32.5% (inactive)	76.6	18% (inactive)	97.7	-0.498 (inactive)	-4e-05 (inactive)	0.0045 (inactive)	17.3% (inactive)	22.5% (inactive)
CCCCn1c(SCC(=O)Nc2ccc(OC)cc2)nc2ccc(N3CCOCC3)cc2c1=O	508	-0.6% (inactive)	20.8% (inactive)	44.4	-3.4% (inactive)	103	-0.407 (inactive)	6.3e-06 (inactive)	0.00425 (inactive)	11.2% (inactive)	13.1% (inactive)
CC(=O)NCc1ccc(C(=O)CSc2nnc(-c3ccncc3)n2Cc2ccccc2)o1	461	-1.1% (inactive)	16.2% (inactive)	96	-25.7% (inactive)	127	-0.59 (inactive)	-5.8e-05 (inactive)	0.00604 (inactive)	12.6% (inactive)	20.5% (inactive)
O=C(c1sc2ccccc2c1Cl)N(Cc1cccs1)C1CCS(=O)(=O)C1 (stereo not drawn)	677	4.4% (inactive)	17.9% (inactive)	90.3	10.4% (inactive)	108	-0.579 (inactive)	-2.7e-05 (inactive)	0.00741 (inactive)	10.4% (inactive)	32.5% (inactive)
